Reference: paper PMC7862700, “An all-to-all approach to the identification of sequence-specific readers for epigenetic DNA modifications on cytosine”

What was measured:
Assay in all cases: DAPPL (digital affinity profiling via proximity ligation, sequencing); 10 mM Tris-HCl pH 7.5, 50 mM NaCl, 1 mM DTT, 4% glycerol, room temperature, 30 min; GST-TFs on glutathione beads, 16-mer random dsDNA library, 0.1% formaldehyde crosslink after washing; high values mean tight binding
Conditions in all cases: protein: recombinant; tags: N-terminal GST; dsDNA, one strand shown
FLI1 = biological target: T1, FLI1 (Homo sapiens, UniProt Q01543 1-452)
T1 sequence: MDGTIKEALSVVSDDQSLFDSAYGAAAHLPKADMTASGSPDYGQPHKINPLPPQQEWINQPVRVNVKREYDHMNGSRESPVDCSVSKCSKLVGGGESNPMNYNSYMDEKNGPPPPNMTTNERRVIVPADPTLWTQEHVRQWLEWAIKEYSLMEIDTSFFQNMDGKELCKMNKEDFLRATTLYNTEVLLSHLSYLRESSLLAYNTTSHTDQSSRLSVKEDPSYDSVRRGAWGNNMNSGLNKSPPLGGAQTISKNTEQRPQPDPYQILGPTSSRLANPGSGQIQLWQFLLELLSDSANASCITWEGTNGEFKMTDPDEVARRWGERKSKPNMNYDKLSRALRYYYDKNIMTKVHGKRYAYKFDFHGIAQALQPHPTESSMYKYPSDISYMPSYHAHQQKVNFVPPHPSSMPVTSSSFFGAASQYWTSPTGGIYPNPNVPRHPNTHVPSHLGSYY
Procedure, shortened: (§1)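 Pools of DNA-barcoded human transcription factors, expressed in yeast as GST fusions on glutathione beads and combined with a tag-only sample, were incubated with 200 nmole of a 16-mer random double-stranded DNA library. Incubation took 30 min at room temperature in Tris/NaCl/DTT/glycerol buffer and was followed by washing, 0.1% formaldehyde crosslinking, proximity ligation (BsaI/T4 ligase, 1 h, 37 °C), PCR amplification and sequencing on an Illumina NextSeq500. Binding signal is the ratio of a hexamer's read frequency for a factor to its frequency for the tag-only sample.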

ELK1 = biological target: T2, ELK1 (Homo sapiens, UniProt P19419 1-428)
T2 sequence: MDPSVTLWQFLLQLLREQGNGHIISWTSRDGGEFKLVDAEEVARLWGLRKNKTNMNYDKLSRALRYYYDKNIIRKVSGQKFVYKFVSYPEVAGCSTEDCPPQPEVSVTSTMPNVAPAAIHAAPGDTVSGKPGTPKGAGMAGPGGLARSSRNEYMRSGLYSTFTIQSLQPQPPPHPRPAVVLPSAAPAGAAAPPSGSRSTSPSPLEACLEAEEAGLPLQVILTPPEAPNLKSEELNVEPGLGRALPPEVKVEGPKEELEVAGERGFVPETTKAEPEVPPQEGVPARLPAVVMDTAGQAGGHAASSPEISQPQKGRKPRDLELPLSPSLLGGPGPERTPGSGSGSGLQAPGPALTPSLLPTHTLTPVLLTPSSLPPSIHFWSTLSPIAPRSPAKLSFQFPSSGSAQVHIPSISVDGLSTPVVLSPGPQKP
Procedure, shortened: as §1

GABPA = biological target: T3, GABPA (Homo sapiens, UniProt Q06546 1-454)
T3 sequence: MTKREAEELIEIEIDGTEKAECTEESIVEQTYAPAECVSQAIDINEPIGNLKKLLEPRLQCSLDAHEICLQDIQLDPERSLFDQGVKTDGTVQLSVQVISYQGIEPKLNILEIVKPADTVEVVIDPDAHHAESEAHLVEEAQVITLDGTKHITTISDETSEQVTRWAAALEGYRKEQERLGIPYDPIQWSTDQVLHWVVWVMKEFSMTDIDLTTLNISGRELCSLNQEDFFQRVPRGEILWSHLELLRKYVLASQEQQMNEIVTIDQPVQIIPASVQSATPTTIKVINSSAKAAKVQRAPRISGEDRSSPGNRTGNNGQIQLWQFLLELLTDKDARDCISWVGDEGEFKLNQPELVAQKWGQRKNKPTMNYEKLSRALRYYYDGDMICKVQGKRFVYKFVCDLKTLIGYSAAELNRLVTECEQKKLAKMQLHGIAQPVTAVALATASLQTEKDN
Procedure, shortened: as §1

ERG = biological target: T4, ERG (Homo sapiens, UniProt P11308 1-479)
T4 sequence: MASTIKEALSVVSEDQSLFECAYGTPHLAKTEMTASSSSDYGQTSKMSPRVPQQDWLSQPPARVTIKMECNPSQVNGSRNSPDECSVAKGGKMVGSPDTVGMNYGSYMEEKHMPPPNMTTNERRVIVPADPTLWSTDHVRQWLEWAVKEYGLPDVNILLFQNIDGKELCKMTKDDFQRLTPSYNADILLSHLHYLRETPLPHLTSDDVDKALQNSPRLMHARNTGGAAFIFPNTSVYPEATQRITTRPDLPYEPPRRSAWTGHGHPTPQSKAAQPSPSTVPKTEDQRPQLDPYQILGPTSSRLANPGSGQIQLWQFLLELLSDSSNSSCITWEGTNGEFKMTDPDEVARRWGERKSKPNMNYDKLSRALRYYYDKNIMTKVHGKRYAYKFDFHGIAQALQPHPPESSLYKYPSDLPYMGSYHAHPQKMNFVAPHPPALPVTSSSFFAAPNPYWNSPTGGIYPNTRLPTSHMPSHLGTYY
Procedure, shortened: as §1

ELF1 = ELF1 (Homo sapiens, UniProt P32519 1-619)
Chain of ELF1 (P32519 whole entry): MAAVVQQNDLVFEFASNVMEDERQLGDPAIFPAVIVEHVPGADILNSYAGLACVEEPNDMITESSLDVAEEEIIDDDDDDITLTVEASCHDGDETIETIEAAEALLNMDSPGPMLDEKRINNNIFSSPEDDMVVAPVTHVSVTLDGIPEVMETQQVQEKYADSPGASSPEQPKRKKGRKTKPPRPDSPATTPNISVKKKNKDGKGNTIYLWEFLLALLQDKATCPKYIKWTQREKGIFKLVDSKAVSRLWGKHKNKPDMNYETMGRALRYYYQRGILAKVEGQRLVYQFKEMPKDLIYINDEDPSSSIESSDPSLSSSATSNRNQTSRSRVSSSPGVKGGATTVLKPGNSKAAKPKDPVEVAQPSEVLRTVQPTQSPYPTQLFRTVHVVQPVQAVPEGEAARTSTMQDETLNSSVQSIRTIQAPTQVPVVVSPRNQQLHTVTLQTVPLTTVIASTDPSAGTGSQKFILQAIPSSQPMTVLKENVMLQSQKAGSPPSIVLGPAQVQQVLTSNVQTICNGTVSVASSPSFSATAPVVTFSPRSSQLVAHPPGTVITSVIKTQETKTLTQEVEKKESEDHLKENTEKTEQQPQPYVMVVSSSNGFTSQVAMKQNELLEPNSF
Procedure, shortened: as §1

EHF = biological target: T5, EHF (Homo sapiens, UniProt Q9NZC4 1-300)
T5 sequence: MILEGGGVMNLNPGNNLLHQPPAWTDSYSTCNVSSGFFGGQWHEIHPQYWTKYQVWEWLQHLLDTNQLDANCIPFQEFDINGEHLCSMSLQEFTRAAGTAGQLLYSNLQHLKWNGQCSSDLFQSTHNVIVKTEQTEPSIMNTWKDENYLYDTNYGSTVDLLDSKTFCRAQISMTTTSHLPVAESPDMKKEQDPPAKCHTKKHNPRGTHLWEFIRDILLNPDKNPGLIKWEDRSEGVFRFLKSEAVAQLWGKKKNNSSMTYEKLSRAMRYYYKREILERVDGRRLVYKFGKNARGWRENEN
Procedure, shortened: as §1

SPI1 = SPI1 (Homo sapiens, UniProt P17947 1-270)
Procedure, shortened: as §1

SPIB = SPIB (Homo sapiens, UniProt Q01892 1-262)
Chain of SPIB (Q01892 whole entry): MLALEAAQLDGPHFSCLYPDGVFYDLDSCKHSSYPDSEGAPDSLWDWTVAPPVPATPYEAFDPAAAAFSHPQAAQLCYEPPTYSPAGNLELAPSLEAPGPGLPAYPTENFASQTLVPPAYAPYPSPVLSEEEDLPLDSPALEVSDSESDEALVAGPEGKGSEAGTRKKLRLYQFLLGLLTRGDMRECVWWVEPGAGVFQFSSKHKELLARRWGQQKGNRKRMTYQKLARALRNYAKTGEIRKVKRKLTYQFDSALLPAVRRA
Procedure, shortened: as §1

ELK3 = biological target: T6, ELK3 (Homo sapiens, UniProt P41970 1-407)
T6 sequence: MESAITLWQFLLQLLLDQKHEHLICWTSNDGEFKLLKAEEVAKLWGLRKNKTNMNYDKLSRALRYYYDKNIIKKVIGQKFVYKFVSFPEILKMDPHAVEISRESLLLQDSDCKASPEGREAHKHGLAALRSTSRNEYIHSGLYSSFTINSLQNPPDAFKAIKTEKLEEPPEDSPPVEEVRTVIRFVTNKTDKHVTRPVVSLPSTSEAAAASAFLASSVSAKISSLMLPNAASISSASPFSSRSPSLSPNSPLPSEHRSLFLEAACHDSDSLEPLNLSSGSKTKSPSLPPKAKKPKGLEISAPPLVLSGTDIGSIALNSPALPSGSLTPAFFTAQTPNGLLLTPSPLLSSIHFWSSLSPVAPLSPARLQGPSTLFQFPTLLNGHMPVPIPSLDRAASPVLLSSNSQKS
Procedure, shortened: as §1

Sequence: CCTCTT
- binding signal (FLI1): 1.5 fold enrichment (6-mer frequency, TF over GST control)
- binding signal (ELK1): 1.45 fold enrichment (6-mer frequency, TF over GST control)
- binding signal (GABPA): 1.6 fold enrichment (6-mer frequency, TF over GST control)
- binding signal (ERG): 1.68 fold enrichment (6-mer frequency, TF over GST control)
- binding signal (ELF1): 1.5 fold enrichment (6-mer frequency, TF over GST control)
- binding signal (EHF): 1.71 fold enrichment (6-mer frequency, TF over GST control)
- binding signal (SPI1): 2.57 fold enrichment (6-mer frequency, TF over GST control)
- binding signal (SPIB): 1.67 fold enrichment (6-mer frequency, TF over GST control)
- binding signal (ELK3): 1.66 fold enrichment (6-mer frequency, TF over GST control)
